# An excerpt weighted towards active compounds, which were near 20% of everything screened.
# Shiga inhibitor: Shiga toxin inhibition. 9.2% of 290,000 active. AID 2315. Vero cells, Shiga toxin protein synthesis inhibition reporter. inhibition, % at 38.7 µM; in the data active = inhibition mostly above about 28%, no sharp cut-off; inactive = mostly below about 43%
# Pf growth 96h: P. falciparum growth inhibition at 96 hour, primary screen for plastid delayed-death inhibitors. P. falciparum luciferase reporter growth, 96 h. AID 504834. 6.9% of 320,000 active. Potency, µM (highest dose often 28.7 µM), usual class: inhibitors
#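 P. falciparum expressing integrated firefly luciferase grown in erythrocytes (2% hematocrit, 0.05% parasitemia final) with compounds for 96 hours at 37 C, 5% CO2. Growth inhibition read as loss of luminescence after adding luciferase detection reagent.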
# Pf growth 48h: P. falciparum growth inhibition at 48 hours (one generation); P. falciparum luciferase growth in erythrocytes, 48 h; Potency, µM (top dose mostly 28.7 µM), hits mostly inhibitors; 5.9% of 310,000 active; AID 504832
#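 Cell-based growth assay: transgenic P. falciparum expressing firefly luciferase, cultured in red cells within RPMI 1640 containing 0.5% w/v Albumax, 24 mM bicarbonate and gentamycin. A drop in luciferase activity indicates inhibition.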
# HCMV inh: human cytomegalovirus inhibition. HFF cells, HCMV-luciferase reporter, 72 h; stronger effect = lower value. activity change, negative = inhibition, % at 57.5 µM. 4.5% of 410,000 active. AID 1259415; in the data active = activity change below about -60%; inconclusive = no clear call, values can overlap the other calls; inactive = above about -39%
#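 Screen run at 2 compound doses on HFFs infected with reporter HCMV, MOI 1 PFU/cell. Luciferase activity from cell lysates at 72 h post infection gave inhibition relative to buffer-only and Salinomycin wells.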
# Cycloheximide cs: counter-screen hit for Shiga toxin inhibitors, cycloheximide | max response, % | 12% of 300,000 active | cell reporter, cycloheximide protein synthesis inhibition counterscreen; in the data active = max response mostly above about 13%, no sharp cut-off; inactive = mostly below about 14%; note: read at 38.3 µM for the half of the compounds with a filed dose
# A number is an active result; – = inactive; ? = inconclusive; · = not tested or not shown; ! = not confirmed by another sample. Unless noted, calls come from the whole dose curve; as a rule, active = well fitted inhibition curve with a large enough effect; inconclusive = small, poorly fitted or top-dose-only effect, or another doubt; inactive = no such curve, though single readings can be large or run the other way.
SMILES,Shiga inhibitor,Pf growth 96h,Pf growth 48h,HCMV inh,Cycloheximide cs
O=C1NC(=O)/C(=C/c2ccc(N3CCOCC3)o2)N1,–,?,1.5µM,–,–
CCOC(=O)c1c(-c2ccc(C)o2)csc1NC(=O)CSc1ncn[nH]1,–,15µM,·,–,–
CCOC(=O)C1=C(c2ccccc2)N2CCS(=O)(=O)N=C2S1,–,10µM,–,–,–
CCn1cc(C(=O)NCCN(C)C)c(=O)c2cc(F)c(N3CCN(C)CC3)cc21,–,?,?,–,–
COc1cc(NC(=O)C(C)C)ccc1NC(=O)c1cc2ccccc2o1,40,–,–,–,24
COc1ccc(-c2cc(C(=O)NCc3ccc(F)cc3)c3c(-c4ccc(F)cc4)[nH]nc3n2)cc1OC,·,·,·,-101,·
CCOC(=O)c1n[nH]c2ccccc12,–,?,–,–,–
Cc1nn2c(-c3cccc(NC(=O)CSc4nc5ccccc5o4)c3)nnc2c2ccccc12,–,–,?,–,14
Cc1ccc(N=Cc2c(O)n(-c3ccc(C)cc3)c(=O)[nH]c2=O)cc1,·,·,·,–,·
O=C1CC(c2cc(Br)ccc2F)c2cc3c(cc2N1)CCC3 (centres undefined),–,–,?,-73,–
Cc1nnn(-c2nonc2N)c1C(=O)N/N=C/c1cccc2ccccc12,–,–,–,-65.1,–
O=C(CC(=O)c1cccc([N+](=O)[O-])c1)Nc1ccccc1Cl,–,?,–,–,–
CC(C)C(=O)NNC(=O)c1csc(-c2cccs2)n1,–,–,–,–,–
CC(C)CNC(=O)NC1(C(F)(F)F)Oc2ccccc2O1,–,–,–,?,–
CCCSc1nc2c(cnn2-c2ccccc2)c(=O)n1N,50,–,–,–,43
O=C(c1ccc2c(=O)n(C3CCCC3)c(=S)[nH]c2c1)N1CCN(C2CCCCC2)CC1,–,–,–,–,–
Cc1ccc2c(c1)c(C)cc[n+]2Cc1ccccc1,–,0.185µM,0.37µM,-96.0,–
CN1[C@@H]2CC[C@H]1CC(OC(c1ccccc1)c1ccccc1)C2 (some centres undefined),–,4.8µM,17µM,·,–
Nc1nnc(-c2cccnc2)s1,–,–,–,–,–
O=C(CNc1cccc(S(=O)(=O)N2CCCC2)c1)Nc1ccc(C(F)(F)F)cc1,·,1.85µM,4.15µM,-69.2,·
Cc1nc2ccccc2c(=O)n1/N=C/c1ccc(N(C)C)cc1,–,–,–,–,26.1
COc1ccc(C2=NS(=O)(=O)N(C)C(C(=O)NCc3ccccc3)=C2)cc1OC,–,–,–,-80!,–
CCc1ccc(NC(=O)CCc2nnc3n(C)c(=O)c4sccc4n23)cc1,·,·,·,–,·
O=C(CSc1nnnn1-c1cccc(Cl)c1)Nc1ccc2c(c1)CCC2,–,1.9µM,–,·,–
Cc1ccc(NC(=O)CCc2c(C)nn(-c3ccc(N4CCCCC4)nn3)c2C)cc1,86.4,?,–,–,53.3
SMILES,Shiga inhibitor,Pf growth 96h,Pf growth 48h,HCMV inh,Cycloheximide cs
COc1ccccc1NC(=O)CNC(=O)c1ccc(Br)o1,–,0.029µM,–,–,–
COc1ccc(CNC(=O)c2cc3c(=O)n4cccc(C)c4nc3n(CC3CCCO3)c2=N)cc1 (centres undefined),–,5.2µM,?,–,–
O=C(Nc1ccc(N2CCN(c3ccc(C(F)(F)F)cn3)CC2)nc1)c1cccs1,–,?,?,?,–
CCc1ccc(N2C(=O)Cc3c2nc(N)c(C#N)c3N)cc1,114,·,–,–,23
Clc1ccc(-c2cnc3ccccc3n2)cc1,67,–,–,–,67
Cc1ccc2oc(=O)c3cc(C(=O)N(Cc4ccccc4)C(C)C)sc3c2c1,·,·,·,-105.3,·
O=S(=O)(c1cc(F)ccc1F)N1CCC2(CC1)OCCN2S(=O)(=O)c1cccs1,·,?,?,–,·
CC(=O)N1CC(O)CC1C(=O)O (centres undefined),·,–,–,·,·
COc1cc(-c2noc(-c3cccs3)n2)cc(OC)c1OC,–,?,?,–,–
CC1CC(C)(C)N(C(=O)CSc2ccc(-c3ccc(F)cc3)nn2)c2ccccc21 (centres undefined),–,?,–,-87,–
Fc1ccccc1COc1ccc(-c2nnn(Cc3ccccc3F)n2)cc1,–,·,·,–,–
O=C(CSc1nc2ccccc2o1)Nc1cc(C(F)(F)F)ccc1N1CCOCC1,–,·,12µM,–,–
CCOC(=O)N1CCN(CC(=O)Nc2ccccc2C(=O)Nc2ccccc2)CC1,·,–,–,–,·
CCOC(=O)c1[nH]c2ccccc2c1NC(=O)CN1CCCCC1,–,?,–,–,–
Cc1ccc(Cn2nnc3c(=O)[nH]c(C4CCN(S(=O)(=O)c5ccccc5)CC4)nc32)cc1,–,–,–,–,–
CN(C)CCCN1c2ccc([N+](=O)[O-])cc2CCc2cc([N+](=O)[O-])ccc21,·,·,·,–,·
CCCCCCCCCCOC(=O)Cn1c(COc2ccc(OC)cc2)[n+](C)c2ccccc21,–,4.7µM!,4.1µM,·,–
CCOc1cc(C2C3=C(CCCC3=O)Nc3ccc4ncccc4c32)ccc1O (centres undefined),–,–,–,–,–
CCOC(=O)c1cc(C(=O)OCC)cc(-n2cc(O)c(C(=O)OCC)n2)c1,–,?,–,–,–
Cc1cccc(N2CCN(C(=O)CCC(=O)N3CC(C)Oc4ccccc43)CC2)c1C (centres undefined),–,–,?,–,–
C[C@H]1CC[C@]2(O[C@H](CCO)C[C@@H](O)[C@@H]2O)O1,–,–,–,–,–
COc1ccc2c(c1)c1c(c(=O)n(CCc3ccccc3)c(=O)n1Cc1cccc(Cl)c1)n2C,·,·,·,–,·
c1ccc(CCNc2nnnn2-c2ccccc2)cc1,–,–,–,–,24
Cc1cccc(/C=N/NC(=O)C(C)Nc2cccc3ccccc23)n1 (centres undefined),–,–,·,–,16.2
OC1CCN(Cc2ccc(OCc3ccccc3)cc2)CC1,·,4.1µM,–,–,19
SMILES,Shiga inhibitor,Pf growth 96h,Pf growth 48h,HCMV inh,Cycloheximide cs
Cc1c(C(=O)OCC(=O)NC(C)c2ccccc2)oc2ccccc12 (centres undefined),–,–,–,–,–
O=C(Cc1ccccc1)OCCN1CCOCC1,–,?,–,–,–
O=C(OCc1cnc(Cl)s1)c1cccc(Cl)c1Cl,–,–,–,–,14
C=CCN(Cc1cccs1)C(=O)CN1CCN(S(=O)(=O)c2ccc3c(c2)OCCCO3)CC1,·,?,?,–,·
COc1ccc(CCN(C)CC(O)c2ccccc2)cc1OC (centres undefined),–,–,–,-74,–
COc1cc(C(=O)OCC(=O)NC2CCS(=O)(=O)C2)ccc1OCc1c(C)noc1C (centres undefined),–,?,–,–,–
CCCCn1nnc(NC(=O)c2ccc(-c3ccccc3[N+](=O)[O-])o2)n1,49,8.3µM,–,–,27
COc1cc2c(-c3ccccc3C)nc3c(c(C)nn3-c3ccccc3)c2cc1OC,·,·,·,–,·

# Screens as filed in PubChem BioAssay.
